“And” between values parts separate entries of the source, which are not always exact repeats. Identical values can stand only once. Records with an inconclusive call do not appear. More than one record can exist for a structure, and the calls need not agree. The source made the active and inactive calls. Rule for the calls: active = hit-call score of the fitted dose curve at least 0.9, where 1 is the maximum; inconclusive = response in the unintended direction; inactive = score below 0.9.
Legend:
[1] = ATG_XTT_Cytotoxicity: Cytotoxicity Assessment in the Attagene TRANS-FACTORIAL HepG2 Assay (AID 2283584)
Procedure, shortened: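 24 h chemical exposure of reporter-transfected HepG2; XTT signal loss vs DMSO indicates cytotoxicity.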

[2] = target: Cellular tumor antigen p53 (Homo sapiens) (UniProt P04637); test: TOX21_p53_BLA_p2_ratio: Tox21 HCT-116 p53 Agonism Beta-lactamase Assay, Ratio, Phase 2 (AID 2283592)
Sequence of Cellular tumor antigen p53 (Homo sapiens) (P04637 whole entry, looked up): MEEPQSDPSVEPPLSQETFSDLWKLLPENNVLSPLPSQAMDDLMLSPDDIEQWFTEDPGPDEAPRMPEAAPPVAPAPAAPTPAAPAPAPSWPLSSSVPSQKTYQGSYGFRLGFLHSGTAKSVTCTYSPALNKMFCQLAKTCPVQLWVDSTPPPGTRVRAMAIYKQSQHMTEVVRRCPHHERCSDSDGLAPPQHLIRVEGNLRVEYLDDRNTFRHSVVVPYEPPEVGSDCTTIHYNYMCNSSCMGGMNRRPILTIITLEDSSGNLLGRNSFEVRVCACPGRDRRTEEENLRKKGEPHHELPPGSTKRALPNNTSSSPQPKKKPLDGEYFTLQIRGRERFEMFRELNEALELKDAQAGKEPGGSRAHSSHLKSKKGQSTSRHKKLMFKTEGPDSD
Procedure, shortened: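 Human colon HCT116 cells with an inducible p53 beta-lactamase reporter are exposed to test chemicals for 16 h at 37C. Reporter induction is read as the 460/530 nm emission ratio after CCF4-AM loading, normalized to DMSO.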

[3] = TOX21_p53_BLA_p3_viability: Viability Assessment in the Tox21 HCT-116 p53 Agonism Beta-lactamase Assay, Phase 3 (AID 2283593);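 note: cells exposed to compound for 16 h before reading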
Procedure, shortened: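 HCT-116 cells (4000/well) rested 5 h at 37C, then got DMSO compounds by pin tool (217-fold dilution) for 16 h at 37C, 5% CO2. After the bla read, CellTiter-Glo was added and luminescence read at 30 min, room temperature.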

[4] = target: Cellular tumor antigen p53 (Homo sapiens) (UniProt P04637); test: TOX21_p53_BLA_p3_ratio: Tox21 HCT-116 p53 Agonism Beta-lactamase Assay, Ratio, Phase 3 (AID 2283596)
Procedure, shortened: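 HCT116 p53-bla cells (4000/well) given compound in DMSO (217-fold dilution) after 5 h, incubated 16 h at 37C. CCF4-AM substrate 2 h at room temperature; 460/530 nm emission ratio, gain fitted against DMSO.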

[5] = TOX21_p53_BLA_p4_viability: Viability Assessment in the Tox21 HCT-116 p53 Agonism Beta-lactamase Assay, Phase 4 (AID 2283597);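 note: hits lower the luminescence signal meaning cytotoxicity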
Procedure, shortened: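 Luminescent ATP readout (CellTiter-Glo, 30 min, room temperature) in the same wells as the p53 bla ratio. HCT116 cells were treated for 16 h at 37C with DMSO-dissolved compounds.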

[6] = TOX21_p53_BLA_p2_viability: Viability Assessment in the Tox21 HCT-116 p53 Agonism Beta-lactamase Assay, Phase 2 (AID 2283591);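 note: compound exposure lasted 16 h at 37 °C; actives lower the ATP signal meaning cytotoxicity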
Procedure, shortened: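 HCT-116 p53-bla cells (4000/well) rested 5 h at 37C, then received compounds in DMSO (217-fold dilution) for 16 h at 37C, 5% CO2. After the CCF4 read, CellTiter-Glo was added; ATP luminescence was read after 30 min at room temperature.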

Measured: AC50

CC(C)COC(=O)c1ccccc1O
inactive: [1] | [2] | [3] | [4]

CCCCCCC(O)CCOC(C)=O (stereo not given)
inactive: [1] | [2] | [3] | [4]

CCCc1ccc(N)cc1
inactive: [1] | [2] | [4] | [5]

OC[C@@H](O)[C@H](O)[C@@H](O)[C@@H](O)CO
not listed: [6]
inactive: all other assays above

CCCCCC1C(=O)CCC1CC(=O)OC (stereo not given)
inactive: [1] | [2] | [3] | [4]

CCOC(=O)C(=O)OCC
inactive: [1] | [2] | [3] | [4]

CCNC(=S)NCC
inactive: [1] | [2] | [4]

C=CC(O)CCCCC (stereo not given)
inactive: [1] | [2] | [3] | [5]

CCCCN(CCO)CCO
inactive: [1] | [2] | [3] | [4]

CC1COC(=O)O1 (stereo not given)
inactive: [1] | [2] | [3] | [4]

CCCCCCOc1ccc(O)cc1
active: [2] 34 µM | [4] 36.3 µM | [5] 65 µM
inactive: [1] | [3]

CC1(C)CC(N)CC(C)(CN)C1 (stereo not given)
not listed: [6]
inactive: all other assays above

CCOC(=O)CC1(C)OCC(C)O1 (stereo not given)
inactive: [1] | [2] | [3]

CC1(C)CC(=O)CC(C)(C)N1
inactive: [1] | [2] | [4] | [5]

CCCCCCOC(C)=O
active: [5] 24.9 µM
inactive: [1] | [2] | [4]

COC(=O)C(C)Oc1ccc(Oc2ncc(C(F)(F)F)cc2Cl)cc1 (stereo not given)
not listed: [6]
inactive: all other assays above

Nc1ccc(O)c(N)c1
active: [3] 64 µM
inactive: [1] | [2] | [3] | [4] | [5]

Cc1cc(O)c2c(c1)C(=O)c1cc(O)cc(O)c1C2=O
active: [2] 6.55 µM and 13.2 µM | [4] 12 µM and 33.3 µM
inactive: [1] | [3]

CCCCCCCCOC(C)=O
inactive: [1] | [2] | [4] | [5]

CCCCCCCCCO
inactive: [1] | [2] | [3] | [4]

CCCCCCCCCOS(=O)(=O)O
inactive: [1] | [2] | [4] | [5]

CC(C)(O)CCc1ccccc1
inactive: [1] | [2] | [4]

CCCO
inactive: [1] | [2] | [4] | [5]

O=C(OCc1ccccc1)c1ccccc1O
not listed: [6]
inactive: all other assays above

C=CCCCCCCCCC(=O)OCC
inactive: [1] | [2] | [3] | [5]

NC(=O)c1cnccn1
inactive: [1] | [2] | [3] | [4]

NC(N)=S
inactive: [1] | [2] | [3] | [4]

[Na+]
inactive: [1] | [2] | [3] | [4]

CC(C)(O)C(=O)c1ccc(OCCO)cc1
inactive: [1] | [2] | [4]

CC(C)Cc1ccccc1
inactive: [1] | [2] | [3] | [4]

CC(=O)C1C(=O)C=C(C)OC1=O (stereo not given)
inactive: [1] | [2] | [3] | [4]

CCCCC(CC)COCCO (stereo not given)
inactive: [1] | [2] | [4]

C/C=C(\C)C(=O)OC/C=C(\C)CCC=C(C)C
inactive: [1] | [2] | [4]

CC(=O)CCC=C(C)CCC=C(C)C
inactive: [1] | [2] | [4] | [5]

CC/C=C\CCOC(=O)C(C)C
inactive: [1] | [3]

CC(=O)CCc1ccc(O)cc1
inactive: [1] | [2] | [4]

CN(C)C
inactive: [1] | [2] | [3] | [5]

CC1=CC(C)C(C=O)C(C)C1 (stereo not given) (tested in a mixture with another compound)
inactive: [6] | [2] | [4]

CC1=CCC(=C(C)C)CC1
inactive: [3] | [4]

CC(C)Cc1ccc(C(C)C(=O)O)cc1 (stereo not given)
not listed: [1]
inactive: all other assays above

CC(C)=CC(=O)O
inactive: [6] | [3] | [4]

CCCCC(CC)COC(=O)COc1ccc(Cl)cc1C (stereo not given)
inactive: [3] | [4] | [5]

C1=COCCC1
inactive: [6] | [2] | [4]

c1ccc(-c2nn[nH]n2)cc1
inactive: [2] | [3] | [4]

CCO[Si](CC)(OCC)OCC
inactive: [2] | [3] | [4] | [5]

CC(C)N1C(=O)c2ccccc2C1=O
inactive: [2]

N#CCCCC(C#N)CCC#N (stereo not given)
inactive: [2] | [3]

C=COCC1CCC(COC=C)CC1 (stereo not given)
inactive: [4]

CC(C)=CCCC(C)=CC(=O)O
inactive: [6] | [3] | [4] | [5]

— PubChem BioAssay (EPA / NIEHS)
